Cardio protect = cardioprotection against H2O2-induced cell death, primary screen, uHTS, H9c2 cells, ATPLite luminescence; H9c2 cardiomyocytes, H2O2 injury protection, 2 h; protection from H2O2 cell death, % at 20 µM; 360,000 compounds, 0.63% hits; AID 588492, 2011;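 active means compounds giving at least 50% protection of heart cells from peroxide-induced death in the single-dose screen, raw or plate-pattern-corrected value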;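 further: 0% = DMSO wells with peroxide and 100% = DMSO wells without peroxide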
NTR1 agonist = agonists of human NTR1, primary screen, imaging, U2OS cells, beta-arrestin-GFP, high content; Neurotensin receptor type 1 (Homo sapiens), P30989; NTR1-U2OS beta-arrestin-GFP spot imaging, agonist mode; activation, % at 20 µM; 330,000 compounds, 0.17% hits;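 active means activation at or above 40% of the spot to cytoplasm intensity ratio, with at least 20 cells analyzed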;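 further: 0% = DMSO without peptide and 100% = 100 nM NTR1 peptide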
SUMO HTRF inh = inhibitors of in vitro SUMOylation cascade, primary screen, biochemical, HTRF, uHTS | SUMO-conjugating enzyme UBC9 (Homo sapiens), P63279 | HTRF SUMOylation assay, SAE1/SAE2 + UBC9 | inhibition, % at 35 µM | 290,000 compounds, 0.36% hits; in the data active means inhibition above about 50%, passing the limit was not always enough
Target sequence (P63279 whole entry, looked up): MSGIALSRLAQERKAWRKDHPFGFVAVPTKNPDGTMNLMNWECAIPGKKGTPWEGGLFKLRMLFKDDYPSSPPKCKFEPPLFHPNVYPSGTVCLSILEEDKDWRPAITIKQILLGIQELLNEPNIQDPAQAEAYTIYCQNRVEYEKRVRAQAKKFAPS
ALR H2O2 inh = inhibitors of human ALR sulfhydryl oxidase, primary screen, biochemical, H2O2 detection, HRP-luminol luminescence, single point | 290,000 compounds, 3.8% hits | inhibition, % (no concentration beside the values) | purified ALR, DTT oxidation;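 active means mean replicate inhibition above about 79%, with every replicate also reaching it, limit read from the data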
Target sequence (P55789 whole entry, looked up): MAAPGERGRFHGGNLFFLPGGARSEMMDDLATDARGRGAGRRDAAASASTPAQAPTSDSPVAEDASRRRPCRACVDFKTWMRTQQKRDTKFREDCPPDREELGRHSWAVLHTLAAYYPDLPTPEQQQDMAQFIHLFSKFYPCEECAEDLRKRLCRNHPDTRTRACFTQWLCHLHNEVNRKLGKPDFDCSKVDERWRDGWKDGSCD
Starred values were filed as active, the others as inactive; u = inconclusive; x = not tested or not shown. Shown are actives, neighbours in structure and some others; about 3.9% of the full set was active somewhere.

SMILES	Cardio protect	NTR1 agonist	SUMO HTRF inh	ALR H2O2 inh
COc1ccc(-c2nc(CS(=O)(=O)CC(=O)NCc3ccccc3OC)c(C)o2)cc1	4.0	0.9	13.1	98.8*
CNc1nc(N)c(C(=O)C(C)(C)C)s1	1.5	-0.5	-22.3	99.0*
Nc1nc(Nc2ccccc2)sc1C(=O)c1ccccc1	-5.7	0.6	-4.0	18.9
Cc1ccc(S(=O)(=O)N2CCOCC2)cc1C(=O)Nc1nc(-c2ccccn2)cs1	54.1*	3.9	x	-6.6
O=S(=O)(Nc1ccc(O)c(Sc2nc3ccccc3s2)c1)c1ccc(F)cc1	-10.8	0.8	-19.4	u
CCCN1C(=O)c2ccccc2NC1c1ccc(OC)cc1O (stereo not given)	3.2	0.1	21.7	88.2*
O=CNc1cc(-c2ccc(C(=O)NC3CC3)cc2)cn2c(-c3ccccc3)cnc12	72.4*	x	x	x
Nn1c(SCC(=O)Nc2ccc(Oc3ccccc3)cc2)nnc1C1CC1	-5.1	0.2	-7.1	28.2
CN(C)S(=O)(=O)c1cc(NC(=O)CSc2nn(-c3ccc(Cl)cc3)c(=S)s2)ccc1Cl	-7.9	23.0	-3.4	-1.8
CC(=O)Nc1ccc(SCCN2CC[C@@H](O)CCC2=O)cc1	-2.5	-0.2	x	15.4
O=c1c(OC2OC(CO)C(O)C(O)C2OC2OC(CO)C(O)C(O)C2OC2OC(CO)C(O)C(O)C2O)c(-c2ccc(O)c(O)c2)oc2cc(O)cc(O)c12 (stereo not given)	0.5	-0.3	-14.5	98.9*
Cc1nc2ccc(NC(=O)c3cc(Cl)ccn3)cc2s1	-11.7	-0.2	7.9	-2.2
CC1CN(S(=O)(=O)c2cccc3nsnc23)CC(C)O1 (stereo not given)	4.1	-1.1	-14.3	-9.4
CC1(C)Cc2c(sc(NC(=S)NC(=O)c3ccccc3)c2C(=O)O)CO1	2.9	-0.3	8.9	98.6*
O=C(COc1ccc(Cl)cc1Cl)Nn1c(=S)[nH]c2ncccc2c1=O	5.2	2.8	16.4	u
CCc1ccc(NC(=O)CSc2nccn(-c3ccc4c(c3)OCCO4)c2=O)cc1	-7.2	0.1	x	x
O=C(Nc1ccccc1N1CCCC1)c1cccc(Cl)c1Cl	-2.4	0.0	-3.1	98.3*
O=C(N/N=C/c1cc(Br)c(Br)o1)C(O)c1ccccc1 (stereo not given)	12.5	-2.3	23.1	-12.2
CCN(C(=O)CN1CCN(c2cccc(Cl)c2)CC1)c1c(N)n(Cc2ccccc2)c(=O)[nH]c1=O	2.4	-1.7	11.6	92.0*
CN(C1CCCCC1)S(=O)(=O)c1ccc(NC(=O)C2CCCCC2)cc1	-10.5	1.8	-11.5	-4.6
CC(C)n1c(SCC(=O)N2CCCC2)nc2c1c(=O)n(C)c(=O)n2C	5.8	1.9	-30.8	-1.6
O=c1c2c(-c3cccc([N+](=O)[O-])c3)ccnc2[nH]n1-c1ccccc1	0.3	2.3	6.8	-5.5
O=C1NN(c2ccccc2)C(=O)/C1=C/c1ccc(-c2ccc(C(=O)O)cc2)o1	5.8	0.4	-4.7	99.0*
Cc1cccnc1NC(=O)C1CCN(S(=O)(=O)c2ccc3c(c2)CCC(=O)N3)CC1	1.6	-3.1	20.6	89.8*
Nc1ccc(NS(=O)(=O)c2ccccc2)cc1	11.1	-2.1	27.5	99.8*
SMILES	Cardio protect	NTR1 agonist	SUMO HTRF inh	ALR H2O2 inh
CCC(=O)N1CCN=C1SCc1cccc(F)c1	5.7	0.1	12.9	96.5*
COc1cc(NC(=O)Nc2c(C)n(C)n(-c3ccccc3)c2=O)cc(OC)c1OC	-7.0	0.2	-1.4	4.0
N=C1S/C(=C\c2ccco2)C(=O)N1c1ccc2c(c1)OCO2	-1.7	-0.4	x	-14.2
COC(=O)c1c(NC(=O)CN2CCN(Cc3ccc4c(c3)OCO4)CC2)sc(C)c1C	-11.0	13.1	3.3	97.3*
COc1ccc(S(=O)(=O)NC(=O)C2(C)CCN2C(=O)Cc2ccc(C(C)(C)C)cc2)cc1 (stereo not given)	-0.3	x	x	x
CCC(C)c1ccc(NC(=O)NCc2cccnc2)cc1 (stereo not given)	-3.2	-1.5	-4.0	48.9
COc1cc(/C=C2/C(=O)NN(c3cccc(C)c3)C2=O)cc([N+](=O)[O-])c1O	3.7	0.7	8.9	x
O=C(Cn1c(=O)oc2cc(S(=O)(=O)N3CCc4ccccc43)ccc21)N1CCCCC1	-6.0	-2.1	6.8	87.8*
C=CCOc1c(Br)cc(/C=N/Nc2ccc(C(=O)O)cc2)cc1OCC	4.5	0.4	4.7	97.4*
COC(=O)[C@H](Cc1ccccc1)NC(=O)N1CCN(c2ccc(F)cc2)CC1	-3.7	0.0	20.1	98.4*
CCOC(=O)C1=C(C)NC2=C(C(=O)CC(C)(C)C2)C1c1ccc2c(c1)CCCN2C (stereo not given)	-1.7	0.0	-11.0	99.1*
O=C(COC(=O)Cc1n[nH]c(=O)c2ccccc12)Nc1ccc(Cl)cn1	87.7*	1.6	x	-3.1
O=C(Nc1nc2c(s1)CCCC2)c1ccc(Br)s1	-18.5	5.7	-1.7	97.9*
Cc1occc1C(=O)Nc1cccc(C(=O)NCc2ccccc2)c1	4.4	-0.5	-0.2	11.2
